Laboratory results: PubChem BioAssay AID778 (Sanford-Burnham Center for Chemical Genomics, 2007)
In all, about 96,000 compounds went through this assay and about 20,000 (21%) were called active.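 Rule for the calls: active = CYP2C19 inhibition above a set limit at 5 µM in the primary screen (cut at about 50% in these data); inactive = the rest.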 Not all results are given here.

Molecular target: Cytochrome P450 2C19 (Homo sapiens) (UniProt P33261)
Assay: blockers of cytochrome P450 2C19 activity – biochemical, luminescence, ADME assay, primary screen (AID 778);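 note: plate controls were negative control wells for no effect and 2.5 mM tranylcypromine positive control for full effect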
Details: CYP2C19 Supersomes, luciferin-H EGE luminescence, 30 min; at 5 µM; stronger effect = higher value

Sequence of Cytochrome P450 2C19 (Homo sapiens) (P33261 whole entry, looked up): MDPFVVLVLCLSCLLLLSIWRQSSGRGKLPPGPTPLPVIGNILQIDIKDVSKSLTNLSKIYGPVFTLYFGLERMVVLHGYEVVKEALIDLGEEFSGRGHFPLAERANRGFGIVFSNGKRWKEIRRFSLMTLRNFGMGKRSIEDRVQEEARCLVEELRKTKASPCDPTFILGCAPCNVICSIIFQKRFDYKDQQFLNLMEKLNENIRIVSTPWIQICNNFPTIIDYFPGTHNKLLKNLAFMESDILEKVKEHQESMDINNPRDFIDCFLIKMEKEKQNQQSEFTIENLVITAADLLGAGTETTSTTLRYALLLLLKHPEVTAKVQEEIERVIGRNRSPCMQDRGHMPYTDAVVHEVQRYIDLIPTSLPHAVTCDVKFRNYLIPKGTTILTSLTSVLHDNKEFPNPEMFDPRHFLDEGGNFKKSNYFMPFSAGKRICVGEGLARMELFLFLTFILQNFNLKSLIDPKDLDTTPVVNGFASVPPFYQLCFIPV

Row | Compound | inhibition
1 | O=c1c2ccccc2nc(CSc2nnnn2-c2ccccc2)n1-c1ccccc1 | -5.9% (inactive)
2 | COC(=O)Cc1cc(=O)n(-c2nc3ccccc3s2)[nH]1 | 13.8% (inactive)
3 | COc1ccccc1NC(=O)[C@H](COCc1ccccc1)NC(=O)OC(C)(C)C | 54.6% (active)
4 | Cc1cc2c(c(=O)n1C)C(C(C)C)C(C#N)=C(N)O2 (stereo unspecified) | 3.4% (inactive)
5 | O=C(Nc1ccccc1F)c1cc(S(=O)(=O)N2CCCCC2)cs1 | 62% (active)
6 | O=C(O)CCSc1nnc(-c2ccccc2)n1-c1ccccc1 | 1.2% (inactive)
7 | O=C(c1cccs1)N1CCN(Cc2ccc3c(c2)OCO3)CC1 | 56.9% (active)
8 | O=C(C1CCCO1)N1CCC(c2nc3ccccc3[nH]2)CC1 (stereo unspecified) | 20.9% (inactive)
9 | CCN1C(=O)/C(=C2\SC(N3CCCCC3)=NC2=O)c2ccccc21 | 19.9% (inactive)
10 | CC1=C(C(=O)Nc2ccccc2)C(c2cccs2)C(C#N)=C(SCC#N)N1 (stereo unspecified) | 88.8% (active)
11 | COc1ccc(OC)c(C(=O)c2ccc(C(=O)O)cc2)c1 | -2.7% (inactive)
12 | O=C(C(NS(=O)(=O)c1cccc2nsnc12)c1ccccc1)N1CCN(c2ccccn2)CC1 (stereo unspecified) | 35.6% (inactive)
13 | O=C(Nc1ccccc1[N+](=O)[O-])C1C(c2ccccc2)=C1c1ccccc1 | 18.5% (inactive)
14 | Cc1ccc(-n2nc(-c3ccco3)cc2C(=O)NCc2cccnc2)cc1 | 16.2% (inactive)
15 | O=C(NCc1ccco1)c1cc(-c2cccnc2)nc2ccc(Cl)cc12 | 0.7% (inactive)
16 | Cc1ccc2cc3cc(C(=O)N4CCCCCC4)oc3nc2c1 | 19.1% (inactive)
17 | CCn1c(SCC(=O)Nc2ccc3c(c2)OCCO3)nc2c(c1=O)SC(C)C2 (stereo unspecified) | 61.9% (active)
18 | O=C(Nc1cccc(Cl)c1)Nc1nnc(-c2ccccc2)o1 | 12.7% (inactive)
19 | COC(=O)[C@H](C(C)C)n1c(C)c(C(C)=O)c(C(C)=O)c1C | 6.6% (inactive)
20 | Cc1noc(COc2ccccc2OCC(O)CNC(C)(C)C)n1 (stereo unspecified) | -7.7% (inactive)
21 | Cn1c(C(=O)N2CCC(C(N)=O)CC2)cc2c(=O)n(C)c3ccccc3c21 | -10.1% (inactive)
22 | O=C(CCn1c(=S)[nH]c2ccccc2c1=O)NCCCN1CCCC1=O | 5.4% (inactive)

Row | Compound | inhibition
23 | COc1cccc(C(=O)c2cc3ccc(O)cc3oc2=O)c1 | 83.3% (active)
24 | COc1ccc(-n2nnc3c(=O)n(CC(=O)N4CCC(Cc5ccccc5)CC4)cnc32)cc1 | 4.8% (inactive)
25 | COC(=O)c1cc(C(=O)OC)cc(N2C(=O)CC(N3CCN(c4ccccc4)CC3)C2=O)c1 (stereo unspecified) | 12.1% (inactive)
26 | Cn1nnnc1SCc1cc(=O)[nH]c2ccccc12 | 2.9% (inactive)
27 | CCC(C)Sc1nc2c(c(=O)[nH]c(=O)n2C)n1CC(O)COc1cccc2ccccc12 (stereo unspecified) | 14.5% (inactive)
28 | Cc1ccc(-c2noc(CSc3nnc(-c4ccccc4)n3C)n2)cc1 | 88.2% (active)
29 | Cc1nc2ccc(S(=O)(=O)NCC(=O)NCCN3CCCCC3C)cc2s1 (stereo unspecified) | 5.2% (inactive)
30 | CCOC(=O)C1CCN(C(=O)Cc2c(C(=O)O)[nH]c3ccccc23)CC1 | 2.6% (inactive)
31 | Cc1ccc(/C=N\n2c(-c3ccccc3)n[nH]c2=S)s1 | 4.8% (inactive)
32 | CCOC(=O)n1c(SCC(=O)N(CC)CC)nc2ccccc21 | 2.8% (inactive)
33 | NC(=O)C1(N2CCCCC2)CCN(C2CC(=O)N(Cc3ccc(N4CCCC4=O)cc3)C2=O)CC1 (stereo unspecified) | 22.1% (inactive)
34 | Cn1c(=O)c2c(n(Cc3ccccc3)c1=O)NC(=O)C2CC(=O)N1CCc2ccccc2C1 (stereo unspecified) | -9.3% (inactive)
35 | O=C(O)c1ccccc1-c1ccccc1C(=O)Nc1cccc2ccccc12 | 0.9% (inactive)
36 | Cc1ccc(C2(c3ccc(C)cc3)NC(=O)N(Cc3c(C)noc3C)C2=O)cc1 | 14.6% (inactive)
37 | O=S(=O)(c1cccs1)N1CCN(Cc2ccccc2)CC1 | 98.1% (active)
38 | Cc1cc(C)c(NC(=O)CS(=O)CC(=O)Nc2cccnc2)c(C)c1 (stereo unspecified) | 13.1% (inactive)
39 | Cn1c(NC(=O)c2ccco2)c(-c2ccccc2Cl)c(=O)c2ccccc21 | -6.5% (inactive)
40 | CCCCOc1ccc(C(C)(O)CCN2CCOCC2)cc1 (stereo unspecified) | -1.7% (inactive)
41 | O=C(Nc1ncc2c(n1)CC(c1ccco1)CC2=O)c1ccc(Cl)cc1 (stereo unspecified) | 28.4% (inactive)
42 | CCCOc1ccc(NC(=O)C2CCCNC2=O)cc1 (stereo unspecified) | 3.9% (inactive)
43 | O=C(Nc1ccccc1)c1cccnc1Nc1ccccc1 | 2.2% (inactive)
44 | CCOC(=O)c1ccccc1NC(=O)CC1Nc2ccccc2NC1=O (stereo unspecified) | 8.5% (inactive)

Row | Compound | inhibition
45 | CCOC(=O)c1c(NC(C)=O)sc2c(O)c(Br)ccc12 | 3.8% (inactive)
46 | COC(=O)c1ccc(S(=O)(=O)N2CCC(c3nc4ccccc4o3)CC2)cc1 | 8.7% (inactive)
47 | CC(C)NC(=O)C(=O)N/N=C/c1ccco1 | -7% (inactive)
48 | CCCCC(=O)Nc1cc(C)c2c(=O)oc3ccccc3c2n1 | 16.3% (inactive)
49 | O=C(Nc1ccc(-n2ccnc2P(=O)(O)c2ccccc2)cc1)c1ccccc1Br | 96.9% (active)
50 | COc1cc(C(=O)N(Cc2ccc(N(C)C)cc2)C2CCS(=O)(=O)C2)cc(OC)c1OC (stereo unspecified) | 19% (inactive)
51 | O=C(Nc1nnc(SCc2ccc(Cl)cc2Cl)s1)C1COc2ccccc2O1 (stereo unspecified) | 38.1% (inactive)
52 | Cc1c(NC(=O)CSc2cccc3cccnc23)c(=O)n(-c2ccccc2)n1C | -13.9% (inactive)
53 | C=CCn1c(SCC(=O)c2ccc(Br)cc2)nnc1C(C)NC(=O)Cc1ccc(OC)cc1 (stereo unspecified) | 11.6% (inactive)
54 | Cc1cc(C)c2nc(SCCC#N)nc(C)c2c1 | 53.5% (active)
55 | CCOc1ccc(N(CC(=O)NC2CCCCCC2)S(=O)(=O)c2c(C)[nH]c(=O)[nH]c2=O)cc1 | 25.2% (inactive)
56 | Cc1cccc(N2CCN(C(=O)CN(C)S(=O)(=O)c3ccc4c(c3)CCC(=O)N4)CC2)c1C | 6.3% (inactive)
57 | CCOC(=O)C(Sc1ncc(C#N)c(N)n1)C(C)C (stereo unspecified) | 52.1% (active)
58 | CC1(C)CC(=O)C2=C(C1)NCN(CCCN1CCOCC1)C2 | -0.8% (inactive)
59 | CCCOc1cc(C)c(S(=O)(=O)n2nnc3ccccc32)cc1C | -9.4% (inactive)
60 | CCOc1ccc(-c2nnn(CC(=O)N3CCN(c4ccc(F)cc4)CC3)n2)cc1OCC | 18.2% (inactive)
61 | COc1cc(NS(=O)(=O)c2ccc(NC(C)=O)cc2)cc(OC)c1 | 98% (active)
62 | O=C(CCl)NNc1cccc(Cl)n1 | 6.7% (inactive)
63 | Cc1cccc(C)c1N1CCN(S(=O)(=O)N2CCOCC2)CC1 | 22.7% (inactive)
64 | CCn1c(=N)c(S(=O)(=O)c2ccc(F)cc2)cc2c(=O)n3ccccc3nc21 | 69.6% (active)
65 | Cc1ccc(S(=O)(=O)N(C)CC(=O)NC2CCCC2)cc1 | 11.9% (inactive)
66 | COc1ccccc1NC(=O)C1=C(C)Nc2nnnn2C1c1cccc(Br)c1 (stereo unspecified) | 37.1% (inactive)
